Compound activity as filed in PubChem.
IL1B secr inh = inhibitors of inflammasome signaling (IL-1 beta secretion); THP-1 LPS/ATP IL-1B secretion, AlphaLISA, 16 h; active compounds read low; activity change, % at 57.5 µM; hit rate 4.7% among 360,000; in the data active = activity change below about -50%; inconclusive = mostly about -30% to -49%
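THP-1 cells pretreated 1 hr with compounds (up to 57.5 uM final), then stimulated with LPS (250 ng/mL final) plus ATP (1.25 mM final); secreted IL-1B measured by AlphaLISA after 16 hr, decreased signal indicating inhibition.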
ELG1 DNA repair = inhibitors of ELG1-dependent DNA repair in HEK293T cells; AID 504467; HEK293T ELG1-luciferase reporter, luminescence, 16 h; DNA damage induced by 5-fluorouridine; hit rate 2.3% among 330,000; Potency, µM (top dose mostly 46.1 µM), for inactives: top-dose activity change, negative = inhibition, usual class: inhibitors; note: potency is the fitted concentration of half-maximal effect; nearly all actives have a fitted effect of over 55% in size
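DMSO vehicle served as the neutral condition. Each well held 2,000 cells given 5-fluorouridine plus compound; after 16 hr at 37 °C/5% CO2, ONE-Glo was added and luciferase measured 30 min later.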
TDP1 cell CPT = growth inhibition of DT40 Tdp1-/-;hTDP1 cells with camptothecin (screen for TDP1 inhibitors); chicken DT40 Tdp1-/-;hTDP1 cells + 20 nM CPT, ATP luminescence, 48 h; Potency, µM (top dose mostly 46.2 µM), without a hit: at the highest dose activity change, negative = growth inhibition, hits mostly inhibitors; hit rate 12% among 420,000; AID 686979; note: potency is the fitted concentration of half-maximal effect; nearly all actives have a fitted effect of over 55% in size
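Chicken DT40 Tdp1-/- cells stably complemented with human TDP1 were seeded at 400 cells/well in medium containing 20 nM camptothecin, exposed to pin-transferred compounds, and grown at 37 °C for at least 48 hr. Viability was read as ATP luminescence.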
HT1080NT lethal = kills 2HG-producing HT-1080-NT fibrosarcoma cells; HT-1080-NT fibrosarcoma viability, CellTiter-Glo ATP luminescence, 48 h; Potency, µM (titrated, usually from 46.1 µM), without a hit: top-dose activity, negative = less viability, actives largely listed as cytotoxic; hit rate 1.6% among 360,000;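 note: NT is the 2HG producing partner of a matched IDH1 knockdown line; potency is the fitted concentration of half-maximal effect; 0% = DMSO-treated cells and -100% = media-only wells without cells; nearly all actives have a fitted effect of over 55% in size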
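750 cells/well, RPMI + 5% FBS; 2 h settle, compound pin-transfer, 48 h at 37 degrees C. CellTiter-Glo 10 min RT, luminescence. Normalized to DMSO and media-only wells.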
DT40 TDP1 no CPT = qHTS for Inhibitors of human tyrosyl-DNA phosphodiesterase 1 (TDP1): qHTS in cells in absence of CPT | hit rate 15% among 420,000 | Potency, µM (top dose mostly 46.2 µM), without a hit: top-dose activity change, negative = growth inhibition, actives largely listed as inhibitors | DT40 Tdp1-/- hTDP1 cells, no CPT, ATP luminescence, 48 h; note: potency is the fitted concentration of half-maximal effect; nearly all actives have a fitted effect of over 55% in size
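Chicken DT40 Tdp1-/- cells stably complemented with human TDP1 were seeded at 400 cells/well with DMSO in place of 20 nM camptothecin. After compound pinning, cells grew at least 48 hr at 37 °C; viability read by CellTiter-Glo luminescence.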
HT1080 IDH1KD tx = HT-1080 IDH1 knockdown cell toxicity (counter line); HT-1080 IDH1 knockdown viability, ATP luminescence, 48 h; Potency, µM (doses to about 46.1 µM), without a hit: at the top dose activity, negative = toxicity, hits mostly cytotoxic; hit rate 2% among 360,000; AID 686971;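 note: potency is the fitted concentration of half-maximal effect; 0% = DMSO wells and -100% = cell-free medium wells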
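After a 2 h attachment period, IDH1KD HT-1080 cells took pin-transferred compound for 48 h at 37 °C; ATP-based luminescence after 10 min room-temperature reagent incubation reported viability.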
* = called active by the depositor; ? = inconclusive; . = no result shown. This is a sample that favours compounds with a hit; in the whole collection about 19% have one here. Unless noted, calls come from the whole dose curve; as a rule, active = well fitted curve in the direction sought with a large enough effect; inconclusive = small, poorly fitted or top-dose-only effect, or another doubt; inactive = no such curve, though single readings can be large; an effect the other way counts as inactive or inconclusive. Unless noted, % is set by controls: 0 for no effect and ±100 for the full control effect.

SMILES | IL1B secr inh | ELG1 DNA repair | TDP1 cell CPT | HT1080NT lethal | DT40 TDP1 no CPT | HT1080 IDH1KD tx
Cn1ccnc1SCC(=O)Nc1cc(F)ccc1F | -7 | 12% | -3% | ? | 4% | 16%
COc1ccccc1NS(=O)(=O)c1cc(NC(=O)c2sccc2C)ccc1N1CCOCC1 | -16 | -12% | 21µM* | -22% | ? | -28%
CC(=O)c1ccc(N2CCN(C(=O)CCCn3c(=S)[nH]c4cc5c(cc4c3=O)OCO5)CC2)cc1 | 16 | 18µM* | -28% | -13% | -29% | 0%
COc1ccc(OC)c(S(=O)(=O)N(C)CC(=O)N2CCN(c3ccc(F)cc3)CC2)c1 | -2 | ? | -25% | -1% | -21% | -4%
CC(=O)c1ccc(S(=O)(=O)Nc2cccc(-c3ccc(N4CCCCCC4)nn3)c2)cc1 | . | . | -19% | . | -22% | .
COc1ccc(NC(=O)N2CC3(CCN(S(C)(=O)=O)CC3)C2)cc1 | . | . | -2% | . | -11% | .
Nn1cnnc1N/N=C/c1cc(Br)cc(Br)c1O | -67* | -19% | ? | -21% | ? | ?
Cc1ccc(S(=O)(=O)CCC(=O)Nc2nc(-c3ccncc3)cs2)cc1 | ? | -10% | 23µM* | 1% | 18µM* | -2%
Cc1ccc(OCc2cc(C(=O)NC(C)Cc3cccc(C)n3)no2)cn1 (stereo not given) | 46 | ? | 13µM* | -3% | 7.3µM* | 0%
CN(C)S(=O)(=O)c1ccc(N2CCCC2)c(C(=O)NNC(=O)COc2cccc(F)c2)c1 | -8 | -6% | 4% | 2% | -1% | -1%
CCOc1ccccc1NC(=O)C(NC(=O)C1CCC(C)CC1)C(C)C (stereo not given) | 25 | 0% | -2% | 2% | 4% | 19%
CCCc1c(-c2ccccc2Br)ncn1Cc1ccccc1OC | 1 | . | 2.3µM* | ? | 2.3µM* | ?
COc1ccc(C(=O)N/C(=C/c2ccc(Cl)cc2)C(=O)Nc2ccc(C(=O)O)cc2)cc1 | -4 | -1% | 16% | 6% | 7% | 8%
COC(=O)[C@]12CCCCC=C1N(CCC1=CCCCC1)C(=O)[C@H](CC(=O)NCc1cccc(C(F)(F)F)c1)C2 | ? | . | ? | ? | 23µM* | ?
Cc1ccc(NC(=O)Cc2noc3ccccc23)c(C)c1 | -14 | ? | 13% | 23% | -17% | 20%
O=C1c2c(-c3ccc(Br)cc3)noc2CCN1Cc1cn(-c2ccccc2)nn1 | 0 | . | 21µM* | ? | ? | -25%
CCOC(=O)c1c(C)nc(C)c(C(=O)OCC)c1-c1ccc(OC)cc1 | 21 | ? | ? | 15% | ? | 3%
CCCc1ccc(Oc2cc(N3CCOCC3)nc(-c3ccccc3)n2)cc1 | 12 | . | 29µM* | -7% | ? | -12%
CS(=O)(=O)N(CCc1ccccc1)CC(=O)N1CCN(c2ccc(F)cc2)CC1 | -13 | ? | ? | -4% | 23µM* | -7%
Nc1c(C(=O)Nc2ccccc2)nnn1-c1ccc2c(c1)OCCO2 | -60* | ? | -8% | -11% | ? | -15%
O=S(=O)(c1ccccc1)N1CCN(Cc2nnc(-c3ccccc3)o2)CC1 | -2 | . | -20% | 4% | ? | 9%
O=C(Nc1ccc(N2CCN(C(=O)c3ccccc3)CC2)cc1)c1cccnc1 | -58* | ? | -18% | 24% | -19% | 3%
CS(=O)(=O)c1ccc(Cl)c(NC(=O)C2CCCN(C(=O)c3ccc(Cl)cc3)C2)c1 (stereo not given) | 18 | -1% | -11% | -2% | -26% | 5%
Cn1c(=O)n(C)c2cc(NS(=O)(=O)c3ccc(Cl)s3)ccc21 | ? | ? | -22% | ? | ? | 2%
Cn1c(SCC(=O)NN2C(=O)NC(C)(c3ccccc3)C2=O)nnc1-c1ccncc1 (stereo not given) | 0 | 10% | -15% | -2% | 29µM* | 2%
SMILES | IL1B secr inh | ELG1 DNA repair | TDP1 cell CPT | HT1080NT lethal | DT40 TDP1 no CPT | HT1080 IDH1KD tx
COCC1CCN(C(=O)c2cc(COc3ccc(F)cc3Cl)on2)C1 (stereo not given) | -11 | . | ? | 6% | ? | 7%
CCOc1ccc(S(=O)(=O)NCc2ccccn2)cc1NC(=O)c1ccccc1 | 46 | ? | 1.3µM* | 2.6µM* | 1.3µM* | 3.3µM*
Cc1ccc2occ(CC(=O)Nc3nnc(C(C)C)s3)c2c1 | . | . | 11% | . | -16% | .
Cc1ccc(C)c(C(=O)COc2ccccc2[N+](=O)[O-])c1 | -51* | 2% | 5.2µM* | -1% | 10µM* | ?
CN1CCN(C(=O)C2=C[C@@H](c3ccc(C(F)(F)F)cc3)C[C@@H](OCCCCO)O2)CC1 | -4 | -16% | 2% | 4% | -9% | 3%
COc1cc(NC(=O)c2ccco2)c(OC)cc1NC(=O)CSc1ncc(-c2ccc(F)cc2)[nH]1 | -15 | ? | ? | 10% | 26µM* | -4%
O=C(CN1CC(c2ccccc2)CC1=O)N/N=C/c1cc(Br)ccc1O (stereo not given) | 71 | 12% | 8.2µM* | ? | 6.5µM* | ?
CC(=O)Nc1ccc(NC(=O)CCn2c(=S)oc3ccccc32)cc1 | 5 | ? | -10% | -2% | 21% | -1%
COc1ccc(NC(=O)c2cccc(S(=O)(=O)N3CCc4ccccc43)c2)cn1 | 19 | 8.2µM* | -19% | -14% | ? | -15%
CCc1ccccc1N(C)C(=O)c1cc2c(s1)-c1c(C)cccc1OC2 | . | . | 23µM* | . | 23µM* | .
COc1ccc(-c2nc3sc(CCNC(=O)Cc4ccccc4)c(C)n3n2)cc1 | . | . | 15µM* | . | 21µM* | .
CC(C)(C)c1ccc(OCC(O)CN2CCc3ccccc3C2)cc1 (stereo not given) | 0 | . | 8.2µM* | ? | 16µM* | ?
COc1ccc(OC)c(-c2cc(C(=O)N3CCN(c4ccccc4)CC3)no2)c1 | 49 | -16% | ? | -1% | 21µM* | -15%
COc1cccc(-c2nc(-c3cccs3)no2)c1 | 2 | ? | 4% | -11% | 1% | 9%
CC(C)Oc1ccc(C(CC(=O)O)NC(=O)C(Sc2ccccc2)c2ccccc2)cc1 (stereo not given) | 33 | 4% | -3% | -7% | -2% | -1%
C[C@@H]1CCCCO[C@H](CN(C)Cc2ccc(C(F)(F)F)cc2)[C@@H](C)CN([C@H](C)CO)C(=O)c2cc(NS(=O)(=O)c3cn(C)cn3)ccc2O1 | -2 | . | -26% | -1% | ? | 17%
COc1ccc(NC(=O)c2ccc(-c3c(C)noc3C)c3ccoc23)cn1 | 4 | . | ? | ? | ? | 1%
